The results in this text go back to PubChem BioAssay (EPA / NIEHS).

Read-out in experiment [1]: Vascular cell adhesion molecule 1 (VCAM1), VCAM1 (gene 7412)
The experiment in a line: BSK_4H_VCAM1: BioMAP Diversity Plus: 4H Assay for Vascular cell adhesion molecule 1 (VCAM1) Biomarker Activity (AID 2283033).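 For outcome: cell-surface VCAM-1 protein measured by ELISA.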 To be noted: primary human endothelial cells (HUVEC); actives raise or lower the signal. The essentials:
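Endpoint derived from bidirectional fitting against DMSO controls of VCAM-1 ELISA signal in umbilical vein endothelial cells sampled at 24 h following treatment.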

Read-out in experiment [2]: Interferon-gamma inducible Protein 10 (IP10), CXCL10 (gene 3627)
The experiment in a line: BSK_BE3C_IP10: BioMAP Diversity Plus: BE3C Assay for Interferon-gamma inducible Protein 10 (IP10) Biomarker Activity (AID 2283034). To be noted: primary human bronchial epithelial cells; actives raise or lower the signal. A digest of the protocol:
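Using primary human bronchial epithelial cultures, the assay captures IP-10 by ELISA one day (24 h) after exposure. Parallel SRB staining of total protein flags overt cytotoxicity. Fits run bidirectionally relative to DMSO.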

Read-out in experiment [3]: Monokine induced gamma interferon (MIG), CXCL9 (gene 4283)
As to the kind of experiment: BSK_BE3C_MIG: BioMAP Diversity Plus: BE3C Assay for Monokine induced gamma interferon (MIG) Biomarker Activity (AID 2283035). To be noted: primary human bronchial epithelial cells; actives raise or lower the signal. The essentials: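 ELISA read-out of MIG in human lung bronchial epithelial primary cultures, 24 h post-dosing. Bidirectional curve fit vs DMSO baseline.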

Read-out in experiment [4]: Transforming growth factor beta 1 (TGFb1), TGFB1 (gene 7040)
As to the kind of experiment: BSK_BE3C_TGFb1: BioMAP Diversity Plus: BE3C Assay for Transforming growth factor beta 1 (TGFb1) Biomarker Activity (AID 2283036;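 for outcome: TGF-b1 protein level measured by ELISA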). The conditions noted are these: primary human bronchial epithelial cells; actives raise or lower the signal. The essentials:
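In this human primary bronchial epithelial system, an ELISA quantified TGF-b1 one day after dosing. Endpoint changes in either direction were fitted relative to DMSO.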

Read-out in experiment [5]: Plasminogen activator inhibitor-1 (PAI1), SERPINE1 (gene 5054)
The experiment in a line: BSK_BE3C_PAI1: BioMAP Diversity Plus: BE3C Assay for Plasminogen activator inhibitor-1 (PAI1) Biomarker Activity (AID 2283037). The conditions noted are these: primary human bronchial epithelial cells; actives raise or lower the signal. The essentials: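 PAI-1 biomarker levels in treated human bronchial epithelial cells are determined by ELISA at 24 h. Both increases and decreases relative to DMSO are fitted.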

Read-out in experiment [6]: urokinase plasminogen activator (uPA), PLAU (gene 5328)
As to the kind of experiment: BSK_BE3C_uPA: BioMAP Diversity Plus: BE3C Assay for urokinase plasminogen activator (uPA) Biomarker Activity (AID 2283038).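 For outcome: uPA protein level quantified by ELISA in cell cultures; uPA read one day after compound addition.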 The conditions noted are these: primary human bronchial epithelial cells; actives raise or lower the signal. A digest of the protocol:
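Measured by ELISA: uPA from human primary bronchial epithelial cells 24 h after chemical treatment. Values derive from bidirectional curve fitting with DMSO serving as negative control. Total protein by SRB staining in parallel wells flagged overt cytotoxicity.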

Read-out in experiment [7]: Urokinase-type plasminogen activator receptor (uPAR), PLAUR (gene 5329)
The experiment in a line: BSK_BE3C_uPAR: BioMAP Diversity Plus: BE3C Assay for Urokinase-type plasminogen activator receptor (uPAR) Biomarker Activity (AID 2283039).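 For outcome: uPAR protein level measured by ELISA on the cells; cells exposed to compound for one day before measurement.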 To be noted: primary human bronchial epithelial cells; actives raise or lower the signal. The essentials:
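A uPAR ELISA serves as the readout, taken 24 h after treating primary human bronchial epithelial cells. Responses in either direction are fitted against DMSO, which defines baseline activity.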

Read-out in experiment [8]: Interleukin-6 (IL6), IL6 (gene 3569)
As to the kind of experiment: BSK_CASM3C_IL6: BioMAP Diversity Plus: CASM3C Assay for Interleukin-6 (IL6) Biomarker Activity for (AID 2283040). The conditions noted are these: primary human coronary artery smooth muscle cells; actives raise or lower the signal.

Read-out in experiment [9]: Tissue plasminogen activator (tPA), PLAT (gene 5327)
The experiment in a line: BSK_BE3C_tPA: BioMAP Diversity Plus: BE3C Assay for Tissue plasminogen activator (tPA) Biomarker Activity (AID 2283041).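 For outcome: tPA level quantified by ELISA one day after compound addition.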 To be noted: primary human bronchial epithelial cells; actives raise or lower the signal. A digest of the protocol:
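Bidirectional curve fitting relative to DMSO defined activity, with tPA detected by ELISA in chemically treated human bronchial epithelial primary cells at 24 hours.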

Read-out in experiment [10]: Interleukin-8 (IL8), CXCL8 (gene 3576)
As to the kind of experiment: BSK_CASM3C_IL8: BioMAP Diversity Plus: CASM3C Assay for Interleukin-8 (IL8) Biomarker Activity (AID 2283042).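 Note: IL-8 protein level quantified by ELISA.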 The conditions noted are these: primary human coronary artery smooth muscle cells; actives raise or lower the signal.

Active and inactive are the calls of the source. Rule for the calls: active = hit-call score of the fitted dose curve at least 0.9, where 1 is the maximum; inactive = score below 0.9.

A word on the AC50: it is the concentration giving half of the maximal activity seen.

Take `Cn1c(=O)cc(Oc2ccc(F)cc2F)c2cnc(NCC(C)(C)O)nc21`: the result in [1], in [2], in experiment [3], in [4], in experiment [6] and in experiment [7] was inactive. Besides, the result in experiment [9] was inactive. Further, the AC50 is 9.04 µM (active) in [5], 5.13 µM (active) in [8] and 3.16 µM (active) in [10].
Turning to `COc1ccc2sc(C(=O)Nc3nnn[nH]3)c(OC(C)C)c2c1`, the outcome in [1], in experiment [3] and in experiment [7] was inactive. Besides, the AC50 in experiment [2] was 19.9 µM (active); in experiment [4], 9.17 µM (active); in experiment [5], 12.9 µM (active); in [6], 8.38 µM (active); in experiment [9], 13.9 µM (active); in experiment [10] it was 29.4 µM (active).
For `O=c1[nH]c2ccc(S(=O)CCN3CCC(Cc4ccc(F)cc4)CC3)cc2o1` (stereo not given), in [1], the AC50 is 15.3 µM (active). Further, the result in experiment [2], in experiment [3], in experiment [4], in experiment [5], in experiment [6] and in experiment [7] was inactive. Besides, the result in [8], in experiment [9] and in experiment [10] was inactive.
`O=C1CCCCCN1`: the result in [1], in experiment [2], in [3], in experiment [4], in experiment [5] and in experiment [6] was inactive. Further, the result in experiment [7], in experiment [8], in [9] and in experiment [10] was inactive.
Regarding `CCCCCCc1ccc(O)cc1O`, the AC50 in experiment [1] is 31.8 µM (active); in experiment [2], 32.2 µM (active); in experiment [3], 30.9 µM (active); in experiment [4], 24.6 µM (active); in [5], 31.6 µM (active); in experiment [6], 31.4 µM (active). Moreover, the AC50 in experiment [7] was 34.1 µM (active); in experiment [9], 13.2 µM (active). In addition, the outcome in [8] and in experiment [10] was inactive.
As to `Fc1ccccc1[C@@H](F)COC1CCC(Nc2ncnc3[nH]ncc23)CC1` (stereo not given in full), the result in experiment [1], in experiment [2], in [3], in experiment [4], in experiment [5] and in experiment [6] was inactive. Moreover, the result in experiment [7], in experiment [8], in experiment [9] and in [10] was inactive.
In the case of `CC(O)CN(CCN(CC(C)O)CC(C)O)CC(C)O` (stereo not given), the result in experiment [1], in experiment [2], in experiment [3], in experiment [4], in experiment [5] and in experiment [6] was inactive. For the same molecule, the outcome in experiment [7], in experiment [8], in experiment [9] and in experiment [10] was inactive.
In the case of `CC[C@H](C)C(=O)O[C@H]1C[C@@H](C)C=C2C=C[C@H](C)[C@H](CC[C@@H]3C[C@@H](O)CC(=O)O3)[C@H]21`, the AC50 in [2] was 36.3 µM (active); in [3] it was 36.1 µM (active); in experiment [4], 34 µM (active); in experiment [5] it was 28.8 µM (active); in experiment [6], 32.1 µM (active); in experiment [7], 30.9 µM (active). The AC50 in experiment [9] is 25.6 µM (active). Moreover, the result in experiment [8] and in experiment [10] was inactive.
As to `Cc1[nH]cnc1C[C@H]1CCc2c(C)c3ccccc3n2C1=O`, the AC50 in experiment [1] is 28.9 µM (active); in [7], 24.1 µM (active). In addition, the outcome in experiment [2], in [3], in experiment [4], in experiment [5], in experiment [6] and in [8] was inactive. The result in experiment [9] and in experiment [10] was inactive.
As to `CCN(C(=O)c1cc(C)cc(OC[C@H](C)Nc2ccncc2)c1)C(C)C`, the outcome in experiment [1], in experiment [2], in experiment [3], in experiment [4], in experiment [5] and in experiment [6] was inactive. In addition, the outcome in experiment [7], in [8], in experiment [9] and in [10] was inactive.
In the case of `CCOC(=O)c1ccc(C2CCC(NC[C@H](O)COc3ccc(O)c(NS(C)(=O)=O)c3)CC2)cc1` (stereo not given in full), the outcome in experiment [1], in [2], in experiment [3], in [4], in [5] and in experiment [7] was inactive. The outcome in experiment [8], in experiment [9] and in [10] was inactive. In addition, the AC50 in experiment [6] is 14.9 µM (active).
Consider `CC(C)c1cccc(C(C)C)c1N1C(=O)c2ccc(O)cc2C1=O`, for which the AC50 in experiment [1] was 29.4 µM (active); in experiment [2], 19.5 µM (active); in experiment [3] it was 26.3 µM (active); in experiment [5], 9.07 µM (active); in experiment [9], 27.2 µM (active). The result in experiment [6], in experiment [8] and in experiment [10] was inactive.
Consider `CCOC(=O)COc1ccc2c(c1)CC(NCC(O)c1cccc(Cl)c1)CC2` (stereo not given), for which the AC50 is 30 µM (active) in [1], 30.3 µM (active) in [2], 29 µM (active) in [4] and 31.2 µM (active) in experiment [6]. The result in [3], in experiment [5], in experiment [7], in experiment [8], in experiment [9] and in experiment [10] was inactive.
`Nc1ccc(Nc2ccccc2)cc1`: the AC50 in experiment [1] is 3.97 µM (active). Also, the result in [2], in experiment [3], in experiment [4], in [5], in [6] and in [7] was inactive. Besides, the result in experiment [8], in [9] and in [10] was inactive.
For `C[C@](N)(Cc1ccc(O)c(O)c1)C(=O)O`, the result in experiment [1], in experiment [2], in experiment [3], in experiment [4], in [5] and in experiment [6] was inactive. In addition, the outcome in experiment [7], in [8], in experiment [9] and in experiment [10] was inactive.
Turning to `Nc1nc2ncc(CNc3ccc(C(=O)N[C@@H](CCC(=O)O)C(=O)O)cc3)nc2c(=O)[nH]1`, the outcome in experiment [1], in [2], in experiment [3], in experiment [4], in experiment [5] and in [6] was inactive. For the same molecule, the outcome in experiment [7], in [8], in [9] and in experiment [10] was inactive.
`CC1(C)C(=O)N(Br)C(=O)N1Br`: the outcome in experiment [1], in experiment [2], in experiment [3], in experiment [4], in [5] and in [6] was inactive. Moreover, the outcome in experiment [7], in experiment [8], in [9] and in [10] was inactive.
For `CNCc1ccc(NC(=O)c2c[nH]c3c2C(=O)CCC3)cc1`, the result in experiment [1], in experiment [2], in [3], in experiment [4], in [5] and in experiment [6] was inactive. Besides, the outcome in experiment [7], in [8], in experiment [9] and in experiment [10] was inactive.
As for `CCCCC(CC)COC(=O)c1ccc(C(=O)OCC(CC)CCCC)cc1` (stereo not given), the outcome in experiment [1], in experiment [2], in experiment [3], in [4], in [5] and in [6] was inactive. In addition, the outcome in experiment [7], in experiment [8], in experiment [9] and in experiment [10] was inactive.
`C=CC(=C)CCC=C(C)C`: the result in [1], in experiment [2], in experiment [3], in [4], in [5] and in experiment [6] was inactive. For the same molecule, the result in [7], in experiment [8], in experiment [9] and in experiment [10] was inactive.
Consider `CCOC(=O)CC(CC(=O)OCC)(OC(C)=O)C(=O)OCC`, for which the outcome in experiment [1], in experiment [2], in experiment [3], in experiment [4], in [5] and in experiment [6] was inactive. Further, the outcome in experiment [7], in experiment [8], in [9] and in [10] was inactive.
With `CCC(C)(C)C(=O)O[C@H]1C[C@@H](C)C=C2C=C[C@H](C)[C@H](CC[C@@H]3C[C@@H](O)CC(=O)O3)[C@H]21`, the AC50 in experiment [1] is 29.9 µM (active); in [2] it was 34.1 µM (active); in experiment [3] it was 36.7 µM (active); in experiment [4] it was 27.1 µM (active); in [5], 31.9 µM (active); in experiment [7], 32.5 µM (active). Also, the figures for the AC50 in experiment [9] and in experiment [10] were 5.4 µM (active) and 34.2 µM (active), respectively. Besides, in experiment [8], the result was inactive.
